Bioassay records (PubChem BioAssay)
The list is not random: actives were taken first. Their share in the collection is about 21%.
Pf growth 48h: P. falciparum growth inhibition at 48 hours (one generation); P. falciparum luciferase growth in erythrocytes, 48 h; Potency, µM (titrated, usually from 28.7 µM), usual class: inhibitors; 310,000 tested, 5.9% active
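Erythrocytes infected with P. falciparum carrying an integrated firefly luciferase reporter (2% hematocrit, 0.1% parasitemia final) were exposed to compounds in RPMI 1640 with 0.5% Albumax at 37 C, 5% CO2. Growth inhibition was scored as reduced luminescence.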
Shiga inhibitor: inhibitors of Shiga toxin in Vero cells | Vero cells, Shiga toxin protein synthesis inhibition reporter | inhibition, % at 38.7 µM | 290,000 tested, 9.2% active; in the data active means inhibition mostly above about 28%, no sharp cut-off; inactive means mostly below about 43%
HCMV inh: inhibitors of human cytomegalovirus; HFF cells, HCMV-luciferase reporter, 72 h; hits give low values; AID 1259415; 410,000 tested, 4.5% active; activity change, negative = inhibition, % at 57.5 µM; in the data active means activity change below about -60%; inconclusive means no clear call, values can overlap the other calls; inactive means above about -39%
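Steps: HFFs plated, 16 h 37C; compounds added; HCMV-luciferase added to MOI 1 PFU/cell; 72 h 37C; OneGlo reagent, 5 min room temperature; luminescence read, normalized to controls.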
HCV inhibitor: blocks hepatitis C virus. Huh7.5.1 HCVcc-Cre infection, luciferase reporter, 44 h. Potency, µM (series often up to 41.8 µM), usual class: inhibitors. 340,000 tested, 3.4% active. AID 651820
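Antiviral activity was scored by luciferase reporter output from cells infected with HCVcc-Cre (~0.5 moi) in presence of compound, 44 h infection period, cells seeded 1,000/well 4 h prior.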
Pf growth 96h: P. falciparum growth inhibition at 96 hour, primary screen for plastid delayed-death inhibitors | Potency, µM (series often up to 28.7 µM), hits mostly inhibitors | 320,000 tested, 6.9% active | P. falciparum luciferase reporter growth, 96 h
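Luminescence readout: decreased luciferase signal marks inhibited growth of reporter-expressing P. falciparum in infected red cells (2% hematocrit, 0.05% parasitemia final), exposed to compound two generations (96 h, 37 C, 5% CO2).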
CHX counter: affects cycloheximide protein synthesis inhibition readout, counter-screen | 300,000 tested, 12% active | max response, % | cell reporter, cycloheximide protein synthesis inhibition counterscreen; in the data active means max response mostly above about 13%, no sharp cut-off; inactive means mostly below about 14%; further: read at 38.3 µM for the half of the compounds with a filed dose
Of the large screens only hits and unclear results are named; the others gave an inactive call. Unless noted, the call rests on the fitted dose curve; in most records, active means well fitted inhibition curve with a large enough effect; inconclusive means small, poorly fitted or top-dose-only effect, or another doubt; inactive means no such curve, though single readings can be large or run the other way.

CCN(C(=O)COC(=O)CCNS(=O)(=O)c1ccccc1F)c1c(N)n(Cc2ccccc2)c(=O)[nH]c1=O	none (no result: Pf growth 48h, Shiga inhibitor, Pf growth 96h, CHX counter)
Cc1cccc(CN2CCN(C3CN(Cc4cn(Cc5ccccc5)nn4)S(=O)(=O)C3)CC2)c1 (stereo not given)	none (no result: Pf growth 48h, Shiga inhibitor, HCV inhibitor, Pf growth 96h, CHX counter)
OC(c1ccccn1)C(O)c1ccccn1 (stereo not given)	none (no result: Pf growth 48h, Shiga inhibitor, Pf growth 96h, CHX counter)
C=CCn1c(SCC(=O)c2c(N)n(C)c(=O)n(C)c2=O)nnc1-c1ccccc1F	Pf growth 96h inconclusive
COc1ccccc1NS(=O)(=O)c1ccc(-c2cc(C)no2)s1	none
CCCCCn1c(N)c(-c2nc3ccccc3s2)c2c([N+](=O)[O-])nn(C)c(=O)c21	Pf growth 48h inconclusive, HCV inhibitor inconclusive, Pf growth 96h 5.2µM
Cc1cccc(C)c1NC(=O)C(c1ccccc1)n1c(-c2ccccc2)nc2ccccc21 (stereo not given)	none (no result: Pf growth 48h, Shiga inhibitor, HCV inhibitor, Pf growth 96h, CHX counter)
COc1cccc(OC)c1C1=Nn2c(nnc2-c2ccccc2O)SC1	none (no result: Pf growth 48h, HCMV inh, HCV inhibitor, Pf growth 96h)
O=C(Nc1cnccn1)c1ccc(Cl)cc1	Shiga inhibitor 58, HCMV inh inconclusive (no result: Pf growth 48h)
CCCCn1c(N)c(-c2nc3ccccc3o2)c2c([N+](=O)[O-])nn(C)c(=O)c21	none
CC1=C(C(=O)N(C(C)C)C(C)C)CC(CC(=O)NCCCCc2ccccc2)C(=O)N1Cc1ccc(C(C)(C)C)cc1 (stereo not given)	HCMV inh -104.6 (no result: Pf growth 48h, Shiga inhibitor, HCV inhibitor, Pf growth 96h, CHX counter)
CC(C)(C)C(=O)C(Oc1ccc(Cl)cc1)n1ccnc1 (stereo not given)	Pf growth 96h 12µM (no result: Shiga inhibitor, HCV inhibitor, CHX counter)
CCc1ccc(-c2nc(CSCC(=O)N3CCN(c4ccccn4)CC3)c(C)o2)cc1	HCV inhibitor 16µM (no result: Pf growth 96h)
O=C(NCc1ccccc1)c1cccc(NC(=O)C2CC2)c1	HCV inhibitor inconclusive (no result: Pf growth 48h, Shiga inhibitor, Pf growth 96h, CHX counter)
O=C(Nc1cccc(-c2ccc(F)cc2)c1)C1CCCN(Cc2cccnc2)C1 (stereo not given)	Pf growth 48h inconclusive, HCV inhibitor inconclusive
COc1ccc(CCN(C)C(=O)COc2ccc(C(=O)c3ccccc3)cc2)cc1OC	Pf growth 48h inconclusive, HCV inhibitor inconclusive, Pf growth 96h inconclusive (no result: Shiga inhibitor, CHX counter)
OC(COCc1ccco1)CN1CCN(C(c2ccccc2)c2ccccc2)CC1 (stereo not given)	Pf growth 48h 10.4µM, HCV inhibitor inconclusive, Pf growth 96h 6.57µM
O=C(O)c1cccc(S(=O)(=O)Nc2ccc(OCc3ccccc3)cc2)c1	none
COc1cc(C2C(C#N)=C(N)Oc3c2c(-c2ccccc2)nn3-c2ccccc2)cc(OC)c1OC (stereo not given)	HCMV inh inconclusive, Pf growth 96h inconclusive
COc1cc2c(cc1NC(=S)NC(=O)c1c(OC)cccc1OC)oc1ccccc12	Pf growth 48h 4.1µM, HCMV inh inconclusive, Pf growth 96h 3.7µM
COc1cc(OC)cc(C(=O)N/N=C/c2ccc(OC)c(COc3ccc4ccccc4c3)c2)c1	Pf growth 96h inconclusive
Cc1cccc(N(CC(=O)NCCSCc2ccc(Cl)cc2)S(C)(=O)=O)c1C	none (no result: Pf growth 48h, Shiga inhibitor, HCV inhibitor, Pf growth 96h, CHX counter)
CC1C/C(=N/N2C(=O)CSC2=S)CC(C)(C)C1 (stereo not given)	HCMV inh -70.2, Pf growth 96h 13.1µM
CN(c1cccc(NC(=O)c2ccc(Cl)c(S(=O)(=O)Nc3ccccc3)c2)c1)S(C)(=O)=O	HCV inhibitor 10µM
Cn1cccc1C(=O)OCC(=O)Nc1ccc2c(c1)OCO2	Shiga inhibitor 64.4, CHX counter 32.9
CCc1cccc(NC(=O)CCCn2nc(CC)n3c(cc4occc43)c2=O)c1	Pf growth 48h inconclusive, HCV inhibitor inconclusive, Pf growth 96h 12µM
COc1ccc(CN2CCCC(CO)(Cc3ccc(F)cc3)C2)c(OC)c1OC (stereo not given)	HCV inhibitor inconclusive, Pf growth 96h 12µM
CCCCCCCOC1(c2ccccc2)OC(=O)c2ccccc21 (stereo not given)	Pf growth 48h inconclusive, Pf growth 96h 6.57µM
Cc1cc(C(=O)Nc2cccc(NC(=O)c3ccco3)c2)ccc1[N+](=O)[O-]	Shiga inhibitor 27, HCMV inh -82, HCV inhibitor inconclusive, Pf growth 96h inconclusive, CHX counter 19
C=CCN(CC=C)C(=O)CCc1nnc(CCc2c[nH]c3ccccc23)o1	CHX counter 21
CC(=O)c1ccc2c(c1)C1C(Cl)C(Sc3ccccc3[N+](=O)[O-])CC1C(C(=O)O)N2 (stereo not given)	HCV inhibitor 35µM, Pf growth 96h 2.6µM
CCOc1ccc(Oc2ccccc2NS(=O)(=O)c2ccc(CCC(=O)O)cc2)cc1	HCMV inh -64 (no result: Shiga inhibitor, CHX counter)
O=C(O)CC(NNC(=O)c1ccccc1)C(=O)Nc1ccc([N+](=O)[O-])cc1 (stereo not given)	Shiga inhibitor 67.5, CHX counter 36.5
O=C(Nc1cccc(Cl)c1)C1=Cc2cc(Cl)ccc2OC1	HCV inhibitor inconclusive (no result: Pf growth 96h)
